Experimental data taken from PubChem BioAssay (EPA / NIEHS).
A structure can be active in one record and inactive in another. Calls of active or inactive are those of the source. The calls were made as follows: active = hit-call score of the fitted dose curve at least 0.9, where 1 is the maximum; inactive = score below 0.9.

Columns and labels:
[1] = read-out: Monokine induced gamma interferon (MIG), CXCL9 (gene 4283); assay: BSK_hDFCGF_MIG: BioMAP Diversity Plus: hDFCGF Assay for Monokine induced gamma interferon (MIG) Biomarker Activity (AID 2283063); settings: primary human foreskin fibroblasts; actives raise or lower the signal
Summary of the method: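 Human primary foreskin fibroblasts in the hDFCGF system, exposed to test chemical for 24 h; MIG measured by ELISA. Bidirectional curve fitting against DMSO negative control as activity baseline.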

[2] = read-out: Matrix Metallopeptidase 1 (MMP1), MMP1 (gene 4312); assay: BSK_hDFCGF_MMP1: BioMAP Diversity Plus: hDFCGF Assay for Matrix Metallopeptidase 1 (MMP1) Biomarker Activity (AID 2283064); settings: primary human foreskin fibroblasts; actives raise or lower the signal
Summary of the method: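 Human foreskin fibroblasts exposed to chemical for 24 h; MMP1 detected by ELISA, with DMSO as baseline for bidirectional fitting.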

[3] = read-out: Vascular cell adhesion molecule 1 (VCAM1), VCAM1 (gene 7412); assay: BSK_hDFCGF_VCAM1: BioMAP Diversity Plus: hDFCGF Assay for Vascular cell adhesion molecule 1 (VCAM1) Biomarker Activity (AID 2283065); settings: primary human foreskin fibroblasts; actives raise or lower the signal;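 as to AC50: VCAM-1 protein level quantified by ELISA after 24 h chemical exposure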
Summary of the method: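 ELISA readout of VCAM-1 on human dermal fibroblast primary cultures, 24 h after chemical exposure. Gain or loss of signal fitted in both directions against DMSO baseline.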

[4] = read-out: Plasminogen activator inhibitor-1 (PAI1), SERPINE1 (gene 5054); assay: BSK_hDFCGF_PAI1: BioMAP Diversity Plus: hDFCGF Assay for Plasminogen activator inhibitor-1 (PAI1) Biomarker Activity (AID 2283066); settings: primary human foreskin fibroblasts; actives raise or lower the signal
Summary of the method: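 PAI-1 levels in human dermal foreskin fibroblasts were quantified by ELISA 24 h after dosing, with gain or loss analysed against DMSO. Overt cytotoxicity was checked by sulforhodamine B total-protein staining in parallel cultures.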

[5] = read-out: Intercellular Adhesion Molecule 1 (ICAM1), ICAM1 (gene 3383); assay: BSK_KF3CT_ICAM1: BioMAP Diversity Plus: KF3CT Assay for Intercellular Adhesion Molecule 1 (ICAM1) Biomarker Activity (AID 2283067); settings: primary human keratinocytes with fibroblasts; actives raise or lower the signal
Summary of the method: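 Cell-surface ICAM-1 was measured by ELISA 24 h after dosing primary human skin keratinocytes co-cultured with fibroblasts. Parallel SRB staining tracked overt cytotoxicity. Gain or loss of signal was fitted relative to DMSO.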

[6] = BSK_KF3CT_SRB: Viability Assessment in the BioMAP Diversity Plus: KF3CT Assay (AID 2283069); settings: primary human keratinocytes with fibroblasts;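 also: read 24 h after compound addition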
Summary of the method: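 Overt cytotoxicity is assessed as total protein by sulforhodamine B staining in parallel human skin co-cultures at 24 h after dosing. DMSO serves as negative control and baseline.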

[7] = read-out: Interleukin-1 alpha (IL1a), IL1A (gene 3552); assay: BSK_KF3CT_IL1a: BioMAP Diversity Plus: KF3CT Assay for Interleukin-1 alpha (IL1a) Biomarker Activity (AID 2283070); settings: primary human keratinocytes with fibroblasts; actives raise or lower the signal
Summary of the method: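 Readout is IL-1a level by ELISA, compared bidirectionally with DMSO as baseline. Cells: human keratinocytes co-cultured with foreskin fibroblasts, harvested 24 h post-dose.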

[8] = read-out: TIMP metallopeptidase inhibitor 2 (TIMP2), TIMP2 (gene 7077); assay: BSK_KF3CT_TIMP2: BioMAP Diversity Plus: KF3CT Assay for TIMP metallopeptidase inhibitor 2 (TIMP2) Biomarker Activity (AID 2283071); settings: primary human keratinocytes with fibroblasts; actives raise or lower the signal
Summary of the method: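 TIMP-2 measured by ELISA at 24 h in human keratinocyte/fibroblast primary co-cultures exposed to chemicals. Both increases and decreases were fitted against DMSO. Parallel cultures were stained with SRB for total protein as an overt-cytotoxicity check.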

[9] = read-out: Transforming growth factor beta 1 (TGFb1), TGFB1 (gene 7040); assay: BSK_KF3CT_TGFb1: BioMAP Diversity Plus: KF3CT Assay for Transforming growth factor beta 1 (TGFb1) Biomarker Activity (AID 2283072); settings: primary human keratinocytes with fibroblasts; actives raise or lower the signal
Summary of the method: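 ELISA quantifies TGF-b1 at 24 h post-dose in a primary human skin co-culture of keratinocytes and fibroblasts, with gain or loss judged against DMSO. Parallel SRB total-protein staining flags overt cytotoxicity.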

[10] = read-out: Interferon-gamma inducible Protein 10 (IP10), CXCL10 (gene 3627); assay: BSK_KF3CT_IP10: BioMAP Diversity Plus: KF3CT Assay for Interferon-gamma inducible Protein 10 (IP10) Biomarker Activity (AID 2283068); settings: primary human keratinocytes with fibroblasts; actives raise or lower the signal
Summary of the method: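 KF3CT co-culture (keratinocytes + foreskin fibroblasts), 24 h compound, IP-10 by ELISA; bidirectional fit vs DMSO baseline.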

Measured: AC50

O=P(OC(CCl)CCl)(OC(CCl)CCl)OC(CCl)CCl
inactive: [1] | [2] | [3] | [4] | [5] | [6] | [7] | [8] | [9]

COC(=O)c1c(Cl)c(Cl)c(C(=O)OC)c(Cl)c1Cl
inactive: [1] | [2] | [3] | [4] | [5] | [6] | [7] | [8] | [9]

CCOC(=O)c1ccc(C2CCC(NC[C@H](O)COc3ccc(O)c(NS(C)(=O)=O)c3)CC2)cc1 (stereo partly specified)
active: [1] 24.7 µM | [2] 15.7 µM | [3] 8.27 µM | [4] 8.8 µM | [9] 18.7 µM
inactive: [5] | [6] | [7] | [8]

CC1(C)C(=O)N(Br)C(=O)N1Br
inactive: [1] | [2] | [3] | [4] | [5] | [6] | [7] | [8] | [9]

C1N2CN3CN1CN(C2)C3
inactive: [1] | [2] | [4] | [5] | [10] | [6] | [7] | [8] | [9]

Cc1ccc(O)cc1
inactive: [1] | [2] | [4] | [5] | [10] | [6] | [7] | [8] | [9]

CCNc1ccccc1
inactive: [1] | [2] | [3] | [4] | [5] | [6] | [7] | [8] | [9]

CCCCCCc1ccc(O)cc1O
active: [1] 33.6 µM | [2] 37.9 µM | [3] 28.1 µM | [4] 30.7 µM | [5] 31.3 µM | [7] 30.3 µM | [8] 32.7 µM | [9] 29.7 µM

COCCOc1cc2cc(C(=O)NC3CCN(C(C)C)CC3)n(CC(=O)Nc3ccc(Cl)cn3)c2cn1
inactive: [1] | [2] | [4] | [5] | [10] | [6] | [7] | [8] | [9]

CNS(=O)(=O)c1cc(C(=O)N2CCC(CCN3C4CCC3CC(n3c(C)nc5ccccc53)C4)(c3cccc(F)c3)CC2)c(Cl)cc1F (stereo unspecified)
inactive: [1] | [2] | [5] | [10] | [6] | [7] | [8]
active: [4] 20 µM | [9] 32.4 µM

CC(C)c1cccc(C(C)C)c1N1C(=O)c2ccc(O)cc2C1=O
active: [1] 31.9 µM | [3] 13.8 µM | [4] 22 µM | [6] 29.1 µM | [7] 30.9 µM | [8] 29.2 µM | [9] 29.4 µM
inactive: [2] | [5]

CC[C@H]1OC(=O)[C@H](C)[C@@H](O[C@H]2C[C@@](C)(OC)[C@@H](O)[C@H](C)O2)[C@H](C)[C@@H](O[C@@H]2O[C@H](C)C[C@H](N(C)C)[C@H]2O)[C@](C)(O)C[C@@H](C)C(=O)[C@H](C)[C@@H](O)[C@]1(C)O
inactive: [1] | [2] | [4] | [5] | [10] | [6] | [7] | [8] | [9]

Cn1c(=O)c2c(ncn2C)n(C)c1=O
inactive: [1] | [2] | [3] | [4] | [5] | [6] | [7] | [8] | [9]

CC(C)=CCC/C(C)=C/CO
inactive: [1] | [2] | [4] | [5] | [10] | [6] | [7] | [8] | [9]

CCCC(=O)OCC
inactive: [1] | [2] | [4] | [5] | [10] | [6] | [7] | [8] | [9]

CC1=CC(=O)CC(C)(C)C1
inactive: [1] | [2] | [4] | [5] | [10] | [6] | [7] | [8] | [9]

Oc1ccc2c(c1)-c1ccccc1C2
inactive: [1] | [2] | [3] | [4] | [5] | [6] | [7] | [8] | [9]

Cn1cnc([N+](=O)[O-])c1Sc1ncnc2nc[nH]c12
active: [4] 11.7 µM
inactive: [1] | [2] | [4] | [5] | [6] | [7] | [8] | [9]

CCOC(=O)COc1ccc2c(c1)CC(NCC(O)c1cccc(Cl)c1)CC2 (stereo unspecified)
inactive: [5] | [6] | [7] | [8] | [9]
active: [1] 26.8 µM | [2] 33.9 µM | [3] 21.9 µM | [4] 31.7 µM

O=C1CCC(N2C(=O)c3ccccc3C2=O)C(=O)N1 (stereo unspecified)
inactive: [1] | [2] | [3] | [4] | [5] | [6] | [7] | [8] | [9]

CCOCCO
inactive: [1] | [2] | [4] | [5] | [10] | [6] | [7] | [8] | [9]

CC/C(=C\C(=N/O)C(N)=O)C(C)[N+](=O)[O-] (stereo unspecified)
inactive: [1] | [2] | [3] | [4] | [5] | [6] | [7] | [8] | [9]

C=CCCCCCCCCC(=O)O
inactive: [1] | [2] | [3] | [4] | [5] | [6] | [7] | [8] | [9]

COc1ccc2sc(C(=O)Nc3nnn[nH]3)c(OC(C)C)c2c1
active: [1] 15.5 µM | [2] 13.9 µM | [3] 12.2 µM | [4] 6.57 µM | [5] 24 µM | [6] 26.1 µM | [7] 19.9 µM | [8] 19.9 µM | [9] 19.9 µM

CCCCCCCCCCCCc1ccccc1
inactive: [1] | [2] | [3] | [4] | [5] | [6] | [7] | [8] | [9]

CCCCC(CC)COC(=O)CCCCCCCCC(=O)OCC(CC)CCCC (stereo unspecified)
inactive: [1] | [2] | [3] | [4] | [5] | [6] | [7] | [8] | [9]

Nc1nc2ncc(CNc3ccc(C(=O)N[C@@H](CCC(=O)O)C(=O)O)cc3)nc2c(=O)[nH]1
inactive: [1] | [2] | [4] | [5] | [10] | [6] | [7] | [8] | [9]

CC(=O)c1ccc2c(c1)[C@H](NC(=O)c1ccc(F)cc1)[C@@H](O)C(C)(C)O2
inactive: [1] | [2] | [3] | [4] | [5] | [6] | [7] | [8] | [9]

COCCOCCOCCOC
inactive: [1] | [2] | [3] | [4] | [5] | [6] | [7] | [8] | [9]

CCC(C)(C)C(=O)O[C@H]1C[C@@H](C)C=C2C=C[C@H](C)[C@H](CC[C@@H]3C[C@@H](O)CC(=O)O3)[C@H]21
active: [3] 33.9 µM
